High-throughput results from PubChem BioAssay.
Only some compounds are listed: those with a hit (about 9% of all), similar ones and a draw of the others.
ALDH1A1 inh – ALDH1A1 (human) enzyme inhibition. Purified ALDH1A1, NADH fluorescence, propionaldehyde substrate. Potency, µM (highest dose often 75.3 µM), inactives show at the highest dose activity, negative = inhibition, usual class: inhibitors. actives 7.3% (n = 220,000). AID 1030;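 also: potency is read from the fitted curve at half-maximal effect; plate controls were no enzyme wells and a reference inhibitor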
IMPase inh – cell-permeable inhibitors of inositol monophosphatase (IMPase) | P97697 | CHO-M1 cells, IP1 accumulation, HTRF TR-FRET ratio | inhibition (IP1 accumulation), % at 46.1 µM | 120,000 tested, under 10 active | AID 901; active = well fitted curve in the direction sought with a large enough effect in the signal ratio, not every such curve was filed as active; inconclusive = small, poorly fitted or top-dose-only effect, or a change in a side signal; inactive = no such curve, though single readings can be large or run the other way; the % refers to the signal ratio;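 also: cells stimulated with carbachol in lithium chloride buffer; plate controls were DMSO basal wells for no effect and reference inhibitor wells for full effect; higher means more IMPase inhibition seen as more IP1 and lower FRET ratio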
Target sequence (P97697 whole entry, looked up): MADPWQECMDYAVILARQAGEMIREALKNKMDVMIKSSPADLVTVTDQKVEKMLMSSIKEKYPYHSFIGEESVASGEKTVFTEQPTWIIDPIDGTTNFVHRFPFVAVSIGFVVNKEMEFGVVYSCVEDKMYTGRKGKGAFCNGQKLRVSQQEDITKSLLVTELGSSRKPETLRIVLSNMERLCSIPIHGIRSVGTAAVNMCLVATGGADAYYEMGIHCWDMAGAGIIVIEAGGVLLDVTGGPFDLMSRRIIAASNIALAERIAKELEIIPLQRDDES
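Carbachol-driven Gq signalling in CHO-M1 cells (2000/well) generates IP1. Compounds that block IMPase raise IP1 and so reduce the FRET signal from Eu-anti-IP1 and d2-IP1 after a 10 min room-temperature lysis.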
HPGD inh – blocks human HPGD enzyme activity | purified HPGD, NADH fluorescence kinetic, PGE2 substrate | actives 4.3% (n = 150,000) | Potency, µM, for inactives: at the highest dose activity change, negative = inhibition, actives largely listed as inhibitors; also: potency is read from the fitted curve at half-maximal effect
Target sequence (P15428 whole entry, looked up): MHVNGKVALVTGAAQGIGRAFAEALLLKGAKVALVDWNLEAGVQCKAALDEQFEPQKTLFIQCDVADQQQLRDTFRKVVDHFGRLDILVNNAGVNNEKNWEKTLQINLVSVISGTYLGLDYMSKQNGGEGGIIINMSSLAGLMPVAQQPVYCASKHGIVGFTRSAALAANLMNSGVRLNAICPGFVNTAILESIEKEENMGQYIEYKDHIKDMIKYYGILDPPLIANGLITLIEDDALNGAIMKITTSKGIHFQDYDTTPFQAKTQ
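NADH formation kinetics: reaction with 30 uM PGE2 and 1 mM NAD+ (final), 20 nM enzyme, Tris-HCl pH 8 with Tween 20, after 15 min compound preincubation at room temperature. Fluorescence change, last versus first of five reads.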
An asterisk follows results filed as active; ? = inconclusive; nt = no result given; [ ] = dose if it differs, or a comment. Unless noted, calls follow the shape of the dose curve; as a rule, active = well fitted inhibition curve with a large enough effect (not every such curve was filed as active); inconclusive = small, poorly fitted or top-dose-only effect, or another doubt; inactive = no such curve, though single readings can be large or run the other way. Unless noted, % is scaled to controls: 0 for no effect and ±100 for the full control effect.

SMILES	ALDH1A1 inh	IMPase inh	HPGD inh
CCn1c(=O)c2cc(C(=O)N(C)c3ccc(OC)cc3OC)sc2c2ccccc21	-4%	nt	nt
CCC(=O)N1CCCc2cc(S(=O)(=O)N3CCN(c4ncccn4)CC3)ccc21	?	6	-9%
Cc1nn(-c2cccc(C(F)(F)F)c2)c(=O)c2noc(C)c12	3%	nt	nt
O=C(CCl)Nc1cn(-c2ccccc2)nc1-c1ccccc1	14µM*	nt	nt
CCOC(=O)c1ccc(N2C(=O)CC(SCC(=O)Nc3ccc(S(N)(=O)=O)cc3)C2=O)cc1 (stereo not given)	1.6µM*	nt	nt
CCCSC1=C(C#N)C(c2ccccc2OCC)CC(=O)N1 (stereo not given)	1%	2	-1%
CC(C)Cc1ccc(/C=C/C(=O)NC2CC2)cc1	5%	nt	-28%
O=C(NC1CCCCC1)c1cc([N+](=O)[O-])ccc1N1CCCCC1	13µM*	12	-7%
COc1ccc(NC(=O)c2c(Nc3ccccc3)sc(C(=O)c3ccc(F)cc3)c2N)cc1	-3%	10	?
COc1cc(/C=C(\C#N)C(=O)NCCc2ccccc2)cc(OC)c1O	-2%	nt	nt
CCOC(=O)c1cc(CC)sc1NC(=O)COC(=O)c1cc[n+]([O-])cc1	1%	nt	nt
CCOc1cc(C=O)ccc1OCC(=O)N1CCCC1	-5%	nt	nt
COC(=O)c1cc(NC(=O)c2ccc(OC)cc2)c(=O)oc1C	2%	nt	nt
N#Cc1c(NC(=O)c2nc3ncccn3n2)sc2c1CCCCC2	?	3	-15%
N#C/C(=C/c1cn(Cc2ccc(F)cc2)c2ccccc12)C(=O)Nc1cccc(Cl)c1	nt	0	nt
CC(=O)Nc1ccc(-c2nnn(CC(=O)Nc3ccc4c(c3)OCO4)n2)cc1Cl	10%	nt	nt
Oc1ccc(N=C/C=C/c2cccc(Br)c2)cc1-c1nc2ccccc2s1	?	1	-24%
O=c1cc(N2CCCCC2)c(-c2ccccc2)nn1Cc1ccccc1	16µM*	nt	nt
O=C(COC(=O)C1CCC(=O)N1)Nc1cc(Cl)ccc1Cl (stereo not given)	-1%	8	1%
C/C(=N\NC(=O)c1nn(C)c(C)c1Br)c1cccc(NC(=O)c2ccoc2C)c1	?	nt	-15%
CC(=O)NS(=O)(=O)c1ccc(NC(=O)c2ccc3c(c2)C(=O)N(CCC(C)C)C3=O)cc1	?	nt	28µM*
O=C(NC1CC1)c1ccc(C2SCC(=O)N2Cc2ccccc2)cc1 (stereo not given)	3%	nt	nt
COc1ccc(S(=O)(=O)N(CCc2ccccc2)CC(=O)O)cc1C	?	-6	-8%
Cc1cc(C)c(NC(=S)NC(=O)c2ccc(-c3ccccc3)cc2)c(C)c1	10µM*	-11	-8%
O=C(COc1cccc2ccccc12)N/N=C/c1ccc(Sc2nc3ccccc3s2)o1	?	2	28µM*
SMILES	ALDH1A1 inh	IMPase inh	HPGD inh
Cn1c(=O)n(C)c2cc(S(=O)(=O)N3CCN(c4ccccc4)CC3)ccc21	7%	nt	nt
CC1CCCCN1CCNC(=O)C1CCN(S(=O)(=O)c2cccc3cccnc23)CC1 (stereo not given)	-2%	-13	-9%
CCOC(=O)C(C(C)=O)c1c(Br)c(O)c(O)c2c(C(=O)c3ccc(C)cc3)coc12 (stereo not given)	-3%	12	7.9µM*
CCOC(=O)C1=C(C)N(c2ccccc2)C(=O)/C1=C\c1ccco1	11µM*	nt	-18%
O=C(NC(=S)Nc1ccccc1N1CCCCC1)c1ccc(-c2cccc([N+](=O)[O-])c2)o1	?	1	-21%
O=C(NCCc1ccc2c(c1)OCCO2)c1ccc([N+](=O)[O-])cc1Cl	-3%	nt	nt
CC(C)(O)C#Cc1ccc(C(=O)N2CCN(c3ccc([N+](=O)[O-])cc3)CC2)cc1	20µM*	nt	nt
CC1(c2ccc(Cl)c(Cl)c2)NC(=S)N2C1NC(=S)N2c1ccccc1 (stereo not given)	-10%	5	-3%
Cc1ccc(S(=O)(=O)NNC(=O)CCC(=O)Nc2ccccc2)cc1	5%	3	-7%
COc1cc(-c2ccccc2)nc2ccccc12	-1%	22	28µM*
CCOc1ccccc1NC(=O)COC(=O)Cc1ccc(-c2ccccc2)cc1	?	?	-13%
Cc1ccc(C=C2C(=O)c3ccccc3C2=O)o1	-16%	nt	-7%
C/C(CC(=O)NCc1ccco1)=N\NC(=O)Cc1ccc(-c2ccccc2)cc1	-3%	-2	-9%
c1ccc(OCCOCCN2CCN(C(c3ccccc3)c3ccccc3)CC2)cc1	?	nt	-12%
Cc1ccc(Cl)cc1NC(=O)N[C@@H](C)C(=O)O	4%	-5	-3%
Clc1ccc(NNc2ccnc3cc(Cl)ccc23)cc1	-8%	-1	-19%
N#Cc1nc(COc2ccccc2)oc1N1CCCCC1	13µM*	6	?
COCC(=O)Nc1nnc(C2CCCCC2)s1	?	10	-14%
O=C(c1ccccc1)c1coc2ccc(O)c(CN3CCOCC3)c12	?	14	-4%
COc1cccc(CC(NC(C)=O)C(=O)NC2CCN(S(=O)(=O)c3ccc(F)cc3)CC2)c1OC (stereo not given)	12%	nt	nt
Cc1ccc2[nH]c(=O)c(CN(Cc3ccccc3)Cc3nnnn3C3CCCC3)cc2c1	14µM*	6	-8%
CN1CCC(=NNC(=O)c2cc(-c3ccc(Cl)cc3)n[nH]2)CC1	-10%	nt	nt
CC(=O)Nc1ccc(S(=O)(=O)Nc2nc3ccccc3nc2N2CCc3ccccc3C2)cc1	11µM*	nt	-24%
O=c1cc(CSc2nnc(Nc3ccccc3F)s2)nc2sccn12	-10%	nt	nt
CN(C)c1ccc2c3c(cccc13)C(=O)N(c1ccccc1)C2=O	5%	nt	nt
SMILES	ALDH1A1 inh	IMPase inh	HPGD inh
COc1cc(/C=N/n2nnnc2Nc2ccccc2)cc(OC)c1OC	?	nt	-17%
C=CC(=O)OCCOCCOC(=O)C=C	25µM*	nt	-4%
COc1ccc(C(=O)C[n+]2ccc(-c3nnc4n3CCC4)cc2)cc1	?	-1	-13%
O=C(CNCCC1=CCCCC1)Nc1ccccc1N1CCCCC1	9.5µM*	-3	?
CC(CCc1ccccc1)NC(=O)CN1CCSc2ccccc21 (stereo not given)	13µM*	nt	nt
CCc1ccc(N(C(=O)CNC(=O)c2ccco2)C(C(=O)NCC2CCCO2)c2ccccc2)cc1 (stereo not given)	6%	nt	nt
COc1ccc(C(=O)N2CCC3(CCCN(c4cccc(-c5ccccc5)c4)C3)CC2)cc1	22µM*	nt	-23%
Cn1cccc1Cc1nnc(SCC(=O)Nc2ccc(F)cc2)n1-c1ccc(F)cc1	?	7	-1%
COc1cc(Cl)c(C)cc1NC(=S)NN	11µM*	nt	nt
Cc1ccc(C)c(NS(=O)(=O)c2cc(C(=O)O)ccc2Cl)c1	-4%	nt	-5%
COc1ccc(C(=O)NC(=S)N2CCN(C)CC2)cc1Br	-5%	nt	nt
O=C(NC(=S)Nc1ccc(Cl)cn1)c1cccs1	?	-8	-22%
Cc1ccc(S(=O)(=O)c2nc(C)oc2N2CCOCC2)cc1	-9%	nt	nt
COc1ccc(CCNC(=O)CSc2nnnn2-c2ccccc2)cc1	1.6µM*	2	-5%
CCn1cc(C(=O)NCc2ccco2)c(=O)c2cc(S(=O)(=O)N3CCc4ccccc4C3)ccc21	20µM*	?	-30%
CN(Cc1ccc(-n2cccn2)cc1)C(=O)c1cnn2c1NC(c1ccco1)CC2C(F)(F)F (stereo not given)	7.9µM*	8[1.84 µM]	-26%
Cc1onc(-c2ccccc2)c1C(=O)N1CCC(C)CC1	2%	-3	-10%
